Measurements as given in PubChem BioAssay (NCATS).
Records with an inconclusive call do not appear. Entries that show only a call come without a potency. Active and inactive are the calls of the source. The call rests on the fitted dose curve; in most records, active means well fitted inhibition curve with a large enough effect; inconclusive means small, poorly fitted or top-dose-only effect; inactive means flat fitted curve, though single readings scatter.

These compounds were tested against Calcium and integrin-binding protein 1 (Homo sapiens) (UniProt Q99828) (assay: Primary qHTS for Identification of Calcium Integrin Binding Protein 1 (CIB1) Competitor (AID 1508620;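 further: GST tagged CIB1 binding a fluorescein labelled alphaIIb integrin peptide tracer; top concentration of the series differs between compounds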)). Details: CIB1-GST / FITC-alphaIIb peptide fluorescence polarization; series mostly up to 57.7 µM.
Chain of Calcium and integrin-binding protein 1 (Homo sapiens) (Q99828 whole entry, looked up): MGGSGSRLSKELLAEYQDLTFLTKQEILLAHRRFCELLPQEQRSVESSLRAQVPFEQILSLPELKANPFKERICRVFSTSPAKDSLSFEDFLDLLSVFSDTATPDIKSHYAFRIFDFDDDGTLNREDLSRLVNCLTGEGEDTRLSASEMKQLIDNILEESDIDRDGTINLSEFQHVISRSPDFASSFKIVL
Procedure, shortened: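 CIB1-GST (1 uM final) and compound incubated 15 min at room temperature before adding FITC-alphaIIb peptide tracer (100 nM final). Competition for binding read by fluorescence polarization (ex 480, em 540) after another 15 min at room temperature.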

Structure (SMILES) | Potency
N#CC(c1ccnc(NCCc2cccnc2)n1)c1nc2ccccc2s1 (stereo not given) | inactive
CCOC(=O)N1c2ccc(C(F)(F)F)cc2[C@@H](N(Cc2cc(C(F)(F)F)cc(C(F)(F)F)c2)C(=O)OC)C[C@H]1CC | inactive
O=c1[nH]c(=O)n([C@H]2C[C@@H](O)[C@@H](CO)O2)cc1I | inactive
CNC1CCC(N(Cc2cccc(-c3ccncc3)c2)C(=O)c2sc3ccccc3c2Cl)CC1 (stereo not given) | inactive
C[C@]12CC[C@@H]3c4ccc(O)cc4CC[C@H]3[C@H]1[C@@H](O)[C@@H](O)[C@H]2O | inactive
COc1ccc2cc1Oc1ccc(cc1)C[C@H]1c3cc(c(OC)cc3CCN1C)Oc1c(OC)c(OC)cc3c1[C@H](C2)N(C)CC3 | inactive
OC(c1cc(C(F)(F)F)nc2c(C(F)(F)F)cccc12)C1CCCCN1 (stereo not given) | inactive
Cc1c(C(=O)Nc2ccc(N3C[C@@H](C)O[C@@H](C)C3)nc2)cccc1-c1ccc(OC(F)(F)F)cc1 | inactive
Cc1ccc(S(=O)(=O)Nc2nc3ccccc3nc2Nc2ccc3nsnc3c2)cc1 | inactive
COc1cc2nccc(Oc3ccc(NC(=O)Nc4ccc(F)cc4F)c(F)c3)c2cc1OC | inactive
CON(C)C(=O)N1N=C(c2cc(F)ccc2F)S[C@]1(CCCN)c1ccccc1 | inactive
CCCCOCCOc1nc(-c2ccc(C(=O)O)c(F)c2)sc1C | inactive
C#CCN(C)CC1=Cc2ccccc2Oc2ccccc21 | inactive
O=C1NC(=O)C(c2cnc3ccccn23)=C1c1cn2c3c(cccc13)CN(C(=O)N1CCOCC1)CC2 | inactive
CCCCn1c(=O)n(Cc2ccccc2F)c(=O)c2[nH]c(Cc3ccc(NC(C)=O)cc3)nc21 | inactive
Cc1ccc(S(=O)(=O)OCC(=O)Nc2ccc(C(=O)O)c(O)c2)cc1 | inactive
C=C1[C@H](n2cnc3c(=O)[nH]c(N)nc32)C[C@H](O)[C@H]1CO | inactive
C=CC(=O)Nc1cccc(Sc2nc(Nc3ccc(N4CCN(C)CC4)cc3)ncc2Cl)c1 | inactive
Cn1c(=O)c(Oc2ccc(F)cc2F)cc2cnc(NC3CCOCC3)nc21 | inactive
Clc1ccc(C2(c3ccc(-c4cn[nH]c4)cc3)CCNCC2)cc1 | inactive

Structure (SMILES) | Potency
NC1(C(=O)N[C@@H](CCO)c2ccc(Cl)cc2)CCN(c2ncnc3[nH]ccc23)CC1 | inactive
Nc1ncnc2c1ncn2[C@@H]1O[C@H](CO)[C@@H](O)[C@@H]1O | inactive
Cc1cc(NC(=O)Nc2ccc(N(C)C)cc2)c2cc(F)cc(F)c2n1 | inactive
COc1ccc(-c2ccc3ncc4c(c3c2)n(-c2ccc(N3CCNCC3)c(C(F)(F)F)c2)c(=O)n4C)cn1 | inactive
Cc1ccccc1-n1c(Cn2nc(-c3cccc(O)c3)c3c(N)ncnc32)nc2cccc(C)c2c1=O | inactive
CC(C)(OCc1nn(Cc2ccccc2)c2ccccc12)C(=O)O | inactive
CC(=O)O[C@]1(C(C)=O)CC[C@H]2[C@@H]3C=C(Cl)C4=CC(=O)[C@@H]5C[C@H]5[C@]4(C)[C@@H]3CC[C@@]21C | inactive
CCC(c1ccc(O)cc1)C(CC)c1ccc(O)cc1 (stereo not given) | inactive
c1cc(OCCN2CCCCC2)cc(-c2n[nH]c3ccc(-c4ncn[nH]4)cc23)c1 | inactive
C=C1c2cccc(O)c2C(O)=C2C(=O)[C@@]3(O)C(O)=C(C(N)=O)C(=O)[C@@H](N(C)C)[C@@H]3[C@@H](O)[C@H]12 | inactive
C[C@]12CCC3=C4CCC(=O)C=C4CC[C@@H]3[C@H]1CC[C@@]2(O)CC#N | inactive
CC(C)CNc1ccnc(NCc2csc(-c3ccccc3)n2)n1 | inactive
CCN(CC)CCCCNc1nc2cc(Cl)c(Cl)cc2nc1-c1ccc(-c2cccs2)s1 | inactive
O=C1CCCC(=O)C1C(=O)c1ccc(C(F)(F)F)cc1[N+](=O)[O-] | inactive
NC[C@H]1O[C@H](O[C@@H]2[C@@H](O)[C@@H](O[C@H]3O[C@H](CO)[C@@H](O)[C@H](N)[C@@H]3O)[C@H](N)C[C@@H]2N)[C@H](O)[C@@H](O)[C@H]1O | inactive
O=C(O)CCNc1cc(N2CCc3ccccc3CC2)nc(-c2ccccn2)n1 | inactive
CN1CC(=O)N2C(Cc3c([nH]c4ccccc34)[C@H]2c2ccc3c(c2)OCO3)C1=O (stereo not given in full) | inactive
Cc1cnc(-c2cc(N3CCN(C(=O)CCS(C)(=O)=O)CC3)ncc2Cl)c(C)c1 | inactive
COC(=O)N1CCN(Cc2cccc(NC(=O)Nc3ccc(C)nc3)c2F)CC1 | inactive
Oc1cc(O)cc(C=Cc2ccc(O)c(O)c2)c1 | inactive
